# Measurements: paper PMC8384837, “Expanding the binding specificity for RNA recognition by a PUF domain”
# Substitutions are numbered along the chain they refer to.
# Assays:
# Test in all cases: yeast three-hybrid, YBZ-1, SC-Leu-His + 0.5 mM 3-AT, 4 days
# Details in all cases: tags: N-Gal4 AD-HA kept; label: inside an RPR1-promoter hybrid RNA with tandem MS2 sites; ssRNA
# PUM1 PUF domain R6-SFM = molecular target: T1, PUM1 PUF domain R6-SFM (Homo sapiens, UniProt Q14671 828-1176, N1043S;Y1044F;Q1047M)
# T1 sequence: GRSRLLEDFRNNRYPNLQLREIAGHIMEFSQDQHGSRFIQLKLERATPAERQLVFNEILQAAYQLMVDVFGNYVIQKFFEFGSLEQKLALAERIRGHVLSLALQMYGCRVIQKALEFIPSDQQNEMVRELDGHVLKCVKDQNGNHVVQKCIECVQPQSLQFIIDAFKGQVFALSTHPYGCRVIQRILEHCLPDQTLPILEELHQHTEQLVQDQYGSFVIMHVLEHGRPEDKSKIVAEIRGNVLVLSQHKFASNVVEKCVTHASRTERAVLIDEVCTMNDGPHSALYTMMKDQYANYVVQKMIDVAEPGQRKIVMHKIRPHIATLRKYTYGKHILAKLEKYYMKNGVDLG
# Method in brief: (§1)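 Pumilio-1 PUF domain libraries, randomized (NNK) at the three base-contacting residues of each repeat, were co-expressed with matching RNA elements from a centromeric plasmid in strain YBZ-1 (LexA–MS2 coat fusion, HIS3 reporter). Transformants were plated on SC-Leu (input) and SC-Leu-His + 0.5 mM 3-AT (selection) for four days, and repeat regions were PCR-amplified and Illumina-sequenced. The interaction score is the log2 change in variant frequency from input to selection, with pseudocount 1 where absent.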
# PUM1 PUF domain R6-GFS = molecular target: T2, PUM1 PUF domain R6-GFS (Homo sapiens, UniProt Q14671 828-1176, N1043G;Y1044F;Q1047S)
# T2 sequence: T1 sequence with S216G, M220S
# Method in brief: as §1
# PUM1 PUF domain R7-RVS = PUM1 PUF domain R7-RVS (Homo sapiens, UniProt Q14671 828-1176, S1079R;N1080V;E1083S)
# Method in brief: as §1
# PUM1 PUF domain R5-RVC = PUM1 PUF domain R5-RVC (Homo sapiens, UniProt Q14671 828-1176, C1007R;R1008V;Q1011C)
# Method in brief: as §1
# PUM1 PUF domain R5-KQM = PUM1 PUF domain R5-KQM (Homo sapiens, UniProt Q14671 828-1176, C1007K;R1008Q;Q1011M)
# Method in brief: as §1
# PUM1 PUF domain R5-KGN = PUM1 PUF domain R5-KGN (Homo sapiens, UniProt Q14671 828-1176, C1007K;R1008G;Q1011N)
# Method in brief: as §1
# PUM1 PUF domain R2-EPW = PUM1 PUF domain R2-EPW (Homo sapiens, UniProt Q14671 828-1176, N899E;Y900P;Q903W)
# Method in brief: as §1
# PUM1 PUF domain R3-RAW = PUM1 PUF domain R3-RAW (Homo sapiens, UniProt Q14671 828-1176, C935R;R936A;Q939W)
# Method in brief: as §1
sequence,measurement,setting,value
GGCUAGAACUAGUGGAUCCCCCGGCGCCCGGCGGCUCGAGCCCGGGUAAGUGUAAAUAGUCUGCAUGCCGCCGGGCGCCAUGCCUGCAGGUCGACUCUAGAAAACAUG,binding signal,PUM1 PUF domain R6-SFM,2.95 log2 enrichment (interaction score)
same,binding signal,PUM1 PUF domain R6-GFS,2.76 log2 enrichment (interaction score)
GGCUAGAACUAGUGGAUCCCCCGGCGCCCGGCGGCUCGAGCCCGGGUAAGUUUAAAUAGUCUGCAUGCCGCCGGGCGCCAUGCCUGCAGGUCGACUCUAGAAAACAUG,binding signal,PUM1 PUF domain R7-RVS,3.16 log2 enrichment (interaction score)
GGCUAGAACUAGUGGAUCCCCCGGCGCCCGGCGGCUCGAGCCCGGGUAAGUGUCAAUAGUCUGCAUGCCGCCGGGCGCCAUGCCUGCAGGUCGACUCUAGAAAACAUG,binding signal,PUM1 PUF domain R5-RVC,2.54 log2 enrichment (interaction score)
GGCUAGAACUAGUGGAUCCCCCGGCGCCCGGCGGCUCGAGCCCGGGUAAGUGUUAAUAGUCUGCAUGCCGCCGGGCGCCAUGCCUGCAGGUCGACUCUAGAAAACAUG,binding signal,PUM1 PUF domain R5-KQM,4.71 log2 enrichment (interaction score)
same,binding signal,PUM1 PUF domain R5-KGN,3.75 log2 enrichment (interaction score)
GGCUAGAACUAGUGGAUCCCCCGGCGCCCGGCGGCUCGAGCCCGGGUAAGUGUAAAGAGUCUGCAUGCCGCCGGGCGCCAUGCCUGCAGGUCGACUCUAGAAAACAUG,binding signal,PUM1 PUF domain R2-EPW,3.25 log2 enrichment (interaction score)
GGCUAGAACUAGUGGAUCCCCCGGCGCCCGGCGGCUCGAGCCCGGGUAAGUGUAAGUAGUCUGCAUGCCGCCGGGCGCCAUGCCUGCAGGUCGACUCUAGAAAACAUG,binding signal,PUM1 PUF domain R3-RAW,1.15 log2 enrichment (interaction score)
GGCUAGAACUAGUGGAUCCCCCGGCGCCCGGCGGCUCGAGCCCGGGUAAGUGUAAUUAGUCUGCAUGCCGCCGGGCGCCAUGCCUGCAGGUCGACUCUAGAAAACAUG,binding signal,PUM1 PUF domain R3-RAW,4.11 log2 enrichment (interaction score)
